PubChem BioAssay (NCI)
This is part of a sample that, as a whole, favours compounds with a hit. Of some 83,000 tested, about 20% had one in any assay.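 How to read the values: 0–100, growth inhibition (40 = 60% inhibited); 0, no net growth; -100 to 0, cell death (-40 = 40% of starting cells died; -100 = all dead).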 Unmarked numbers belong to inactive results. The source made the active and inactive calls. Rule for the calls: active = growth percent below 10; inactive = the rest.

Assays:
Assay in all cases: NCI-60 one-dose screen, 48 h (100 = growth as untreated, 0 = no growth, -100 = all killed)
SN12C renal = settings: 10 µM unless noted
UO-31 renal = settings: 10 µM unless noted
TK-10 renal = settings: 10 µM unless noted
ACHN renal = settings: 10 µM unless noted
CAKI-1 renal = settings: 10 µM unless noted
A498 renal = settings: 10 µM
HL-60(TB) leukemia = settings: 10 µM unless noted
CCRF-CEM leukemia = settings: 10 µM unless noted
MOLT-4 leukemia = settings: 10 µM unless noted
SR leukemia = settings: 10 µM unless noted
RPMI-8226 leukemia = settings: 10 µM unless noted
OVCAR-8 ovarian = settings: 10 µM unless noted
OVCAR-5 ovarian = settings: 10 µM unless noted
SK-OV-3 ovarian = settings: 10 µM unless noted
IGROV1 ovarian = settings: 10 µM unless noted
OVCAR-3 ovarian = settings: 10 µM unless noted
HS 578T breast = settings: 10 µM unless noted
SK-MEL-2 melanoma = settings: 10 µM unless noted
OVCAR-4 ovarian = settings: 10 µM unless noted
EKVX NSCLC = settings: 10 µM unless noted

SMILES | growth (SN12C renal) | growth (UO-31 renal) | growth (TK-10 renal) | growth (ACHN renal) | growth (CAKI-1 renal) | growth (A498 renal) | growth (HL-60(TB) leukemia) | growth (CCRF-CEM leukemia) | growth (MOLT-4 leukemia) | growth (SR leukemia) | growth (RPMI-8226 leukemia) | growth (OVCAR-8 ovarian) | growth (OVCAR-5 ovarian) | growth (SK-OV-3 ovarian) | growth (IGROV1 ovarian) | growth (OVCAR-3 ovarian) | growth (HS 578T breast) | growth (SK-MEL-2 melanoma) | growth (OVCAR-4 ovarian) | growth (EKVX NSCLC)
CC(C)(C)N1CC1C#N (stereo unspecified) | 103% | 92.1% | 98% | 101% | 92.6% | 105% | 98.3% | 101% | 98.4% | 97.6% | 99.2% | 103% | 99.5% | 101% | 103% | 101% | 104% | – | – | –
O=C1CN=C(c2ccc(Cl)cc2)c2sccc2N1 | 96.2% | 84.6% | 99.7% | 104% | – | 102% | 98.3% | 97.4% | 95.6% | 87.1% | 97.7% | 101% | 104% | 113% | 108% | 109% | 99.6% | 107% | 102% | –
COC(=O)[C@H](Cc1c[nH]c2ccccc12)NC(=O)[C@@H](OC)[C@@H]1Cc2cc3cc(OC4CC(OC5CC(O)C(O)C(C)O5)C(O)C(C)O4)c(C)c(O)c3c(O)c2C(=O)[C@H]1OC1CC(OC2CC(OC3CC(C)(O)C(O)C(C)O3)C(O)C(C)O2)C(O)C(C)O1 (stereo partly specified) | 10.6% | -6.63% (active) | 8.12% (active) | 0.567% (active) | 19.5% | -52.8% (active) | -8.66% (active) | 5.66% (active) | 0.755% (active) | 4.93% (active) | -5.61% (active) | 11% | 15.3% | 18.2% | 23.4% | 4.79% (active) | -13.6% (active) | – | 0.345% (active) | 3.61% (active)
C[C@@H]1C[C@@]2(C)[C@@H](CC[C@@H]3[C@@H]2CC[C@]2(C)C(=O)CC[C@@H]32)CC1=O | 103% | 96.3% | 94% | 103% | -30.7% (active) | 71.9% | – | 83.7% | 66.2% | 108% | 137% | 62.6% | 93.6% | 120% | 76.7% | 112% | 81.2% | – | 103% | 86.5%
NC(CCl)CCl | 101% | 93.3% | 111% | 104% | – | 111% | 123% | – | 105% | 108% | 99.3% | 100% | 107% | -100% (active) | 110% | 100% | – | 124% | 102% | –
C=C1C(=O)O[C@H]2[C@H]1CC/C(COC(=O)C(=O)c1cn(Cc3ccccc3)c3ccccc13)=C\CC[C@@]1(C)O[C@@H]21 | -70.3% (active) | -91.3% (active) | -62.2% (active) | -61.5% (active) | -34.6% (active) | 52.4% | -26.6% (active) | -30.6% (active) | -17.3% (active) | 4.96% (active) | -36.2% (active) | -2.2% (active) | -32.6% (active) | 86.9% | -85.5% (active) | -82.7% (active) | 5.95% (active) | – | 7.79% (active) | -40.7% (active)
COc1ccc(/C=C\c2cc(OC)c(OC)c(OC)c2)c(NS(=O)(=O)c2ccc(C)cc2)c1O | 35.6% | 53.4% | 65.2% | 23.7% | 19.8% | – | 9.18% (active) | 21.9% | 20.8% | 17.2% | 31.5% | 25.1% | 38.8% | 25.1% | 32.2% | -30.9% (active) | 39.9% | -6.34% (active) | – | –
CCC1(C)CC(CCNCc2ccccc2O)(c2ccc(C)cc2)CCO1 (stereo unspecified) | 105% | 101% | 106% | 102% | – | 103% | 97.3% | 103% | 101% | 96% | 98.2% | 103% | 100% | 112% | 95.6% | 105% | 104% | 104% | 100% | –
NC(=O)c1c(Br)n(C2OC(CO)C(O)C2O)c2ncnc(N)c12 (stereo unspecified) | 13.4% | 1.86% (active) | 30.4% | 12.1% | – | -29.9% (active) | -37.2% (active) | -34.4% (active) | – | – | – | 5.8% (active) | 24.4% | -8.9% (active) | -48.3% (active) | -43.3% (active) | -8.41% (active) | – | – | -2.28% (active)
